Experimental data: PubChem BioAssay
A number with no mark means an inactive call. Rule as the data show it: active = inhibition above about 30%; inactive = the rest.

Test: growth suppression of yeast trafficking mutant, preliminary HTS, modulators of trafficking downstream of Golgi apparatus project, 1536-format plate, OD 615 nm (AID 637)
Conditions: yeast transport mutant growth, absorbance 615 nm, 18 h; stronger effect = higher value

Row | SMILES | inhibition
1 | COCCN(C(=O)CCC(=O)Nc1ccccn1)C(C(=O)NC1CCCC1)c1ccc(OC)cc1 (centres undefined) | -0.49%
2 | CCC(=NC(C)c1ccccc1)c1c(O)n(C)c(=O)n(C)c1=O (centres undefined) | 6.39%
3 | Cn1c(SCC(=O)N2CCOCC2)nnc1-c1cnccn1 | -9.17%
4 | CC(=O)C1=C(O)C(=O)N(Cc2cccnc2)C1c1ccccc1 (centres undefined) | -1.77%
5 | CCOC(=O)c1c(NCc2ccc3c(c2)OCO3)c2ccccc2[nH]c1=O | 1.33%
6 | Cc1c(C(=O)O)sc2ncn(C)c(=O)c12 | -4%
7 | O=c1ccc(S(=O)(=O)N2CCC(Cc3ccccc3)CC2)c[nH]1 | -4.33%
8 | c1ccc2nc(-c3nc4ccccc4[nH]3)ccc2c1 | -1.64%
9 | COc1cc(OC)c(NC(=O)c2ccco2)cc1Cl | 0%
10 | O=S(=O)(c1ccc(OCC(O)CN2CCC(Cc3ccccc3)CC2)cc1)N1CCOCC1 (centres undefined) | -5.24%
11 | C/C(N)=C(/C#N)C(=O)COC(=O)CCSc1ccccc1 | 4.59%
12 | Cn1c(-c2ccccc2)cc(=O)c2ccccc21 | -2.13%
13 | C=C(c1cccc2ccccc12)P(=O)(O)O | 4.75%
14 | COC(=O)CSc1nc(C)c(C(C)=O)cc1C#N | -0.65%
